PubChem BioAssay AID602340 (Broad Institute, 2012)
Where “and” joins values, the source holds several entries; their conditions need not be identical. Equal values may be shown once. Screen size: about 330,000 compounds; about 2,600 (0.79%) were called active.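 The calls were made as follows: active = mean ATP rescue above about 67%, or every replicate alone reaching that limit (limit read from the data, passing the limit was not always enough); inconclusive = no clear call, values can overlap the other calls; inactive = mean under the limit and some replicate under it.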 The full list was thinned out, with actives kept by preference. The source holds several records for some structures; these can differ, active in one and inactive in another.

Experiment: protection of differentiated C2C12 cells from simvastatin – single point, plate reader, primary screen (AID 602340);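 also: myotubes were challenged with 10 µM simvastatin during compound exposure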
Settings: C2C12 myotubes + simvastatin, ATP luminescence, 48 h; at 7.49 µM; stronger effect = higher value; scaled: DMSO 0, geranylgeraniol control 100

Row | Compound | rescue of ATP level
1 | Cc1noc(C)c1S(=O)(=O)N(C)C[C@@H]1Oc2c(NS(=O)(=O)c3cn(C)cn3)cccc2C(=O)N([C@@H](C)CO)C[C@H]1C | 5.29% (inactive)
2 | CO[C@H]1CN(C)C(=O)c2cc(NC(=O)C3CCOCC3)ccc2OC[C@@H](C)N(Cc2cccnc2)C[C@@H]1C | 11.4% (inactive)
3 | COc1cccc(C(=O)Nc2ccc3c(c2)C(=O)N(C)[C@@H]2CC[C@@H](CC(=O)NCCCN4CCOCC4)O[C@@H]2CO3)c1 | 8.62% (inactive)
4 | COCCn1c(CN2CCC(Cc3ccccc3)CC2)nc2c1c(=O)n(C)c(=O)n2C | 70.9% (active)
5 | CCNC(=O)[C@H]1[C@H](CO)[C@H]2Cn3c(ccc(-c4ccc(OC)cc4)c3=O)[C@H]2N1Cc1ccccc1 | -6.11% (inactive)
6 | O=C(c1c(F)cccc1Cl)N1CCN(c2ccccn2)CC1 | -10.5% (inactive)
7 | C=CCNC(=S)N/N=C/c1ccc(OCc2ccccc2)cc1 | 106% (active)
8 | CO[C@@H]1CN(C)C(=O)c2cc(NC(=O)NC3CCCCC3)ccc2OC[C@H](C)N(CC2CCOCC2)C[C@H]1C | -0.27% (inactive)
9 | CCC(=O)Nc1ccc2c(c1)C(=O)N(C)C[C@@H](OC)[C@@H](C)CN(Cc1ccccc1F)[C@H](C)CO2 | 10.8% (inactive)
10 | COc1cc(OC)c(C(=O)N2CCCC2)cc1OC | -3.44% (inactive)
11 | C/C=C/c1ccc([C@@H]2[C@@H](CO)N(C(=O)CC)[C@H]2CN(C)C(=O)C2CC2)cc1 | 7.07% (inactive)
12 | O=C(NCCc1ccccc1)C1CC1 | 7.36% (inactive)
13 | CN1C(=O)c2cc(NC(=O)c3ccc(Cl)cc3)ccc2OC[C@H]2O[C@H](CC(=O)O)CC[C@H]21 | -6.44% (inactive)
14 | O=C(C[C@H]1C=C[C@H](NC(=O)NC2CCCCC2)[C@H](CO)O1)NCc1ccccc1 | 2.53% (inactive)
15 | C[C@@H]1CN([C@@H](C)CO)C(=O)c2cccc(NC(=O)Nc3ccc(F)cc3)c2O[C@@H]1CN(C)C(=O)Nc1ccccc1 | 7.96% (inactive)
16 | CNC[C@H]1Oc2cc(-c3cccnc3)ccc2S(=O)(=O)N([C@@H](C)CO)C[C@H]1C | -14.4% (inactive)
17 | CCC(=O)N[C@H]1CC[C@H](CCn2cc(-c3cccc(OC)c3)nn2)O[C@H]1CO | -2.48% (inactive)
18 | CCOC(=O)CSc1nc2ccc(C)cc2[nH]1 | 11.3% (inactive)
19 | Cc1noc(C)c1NC(=O)Nc1ccc2c(c1)CC(=O)N([C@@H](C)CO)C[C@H](C)[C@@H](CN(C)C(=O)Nc1ccc3c(c1)OCO3)O2 | -8.55% (inactive)
20 | COCC(=O)Nc1ccc2c(c1)[C@@H]1C[C@H](CC(=O)NCc3ccc(-c4ccccc4)cc3)O[C@H](CO)[C@@H]1O2 | -0.998% (inactive)
21 | Fc1ccccc1OCCCCn1cncn1 | 109% (active)
22 | CC(=NNC(=O)c1ccc2nc[nH]c2c1)c1ccc(Br)cc1 | -6.54% (inactive)
23 | Clc1ccccc1SCc1nc2ccccc2[nH]1 | 91.4% (active)

Row | Compound | rescue of ATP level
24 | Cc1ccc2nc(N3CCN(C(=O)c4ccco4)CC3)sc2c1 | 0.517% (inactive)
25 | C[C@H]1CN([C@@H](C)CO)C(=O)Cc2cc(NC(=O)CCCCCC(=O)Nc3ccccc3N)ccc2O[C@@H]1CN(C)Cc1ccncc1 | 20.5% (inactive)
26 | O=c1c2c(nc3n1CCCCC3)sc1c(O)cccc12 | 6.49% (inactive)
27 | O=C(NCc1ccco1)c1ccc(Cn2c(=O)c3sccc3n(Cc3ccc(F)cc3)c2=O)cc1 | -13.7% (inactive)
28 | O=C(NN=Cc1ccccc1O)C(=O)NN=Cc1ccccc1O | 1.41% (inactive)
29 | CCOCCn1c(C(C)C)nc2ccccc21 | -2.16% (inactive)
30 | O=C(Nc1ccccc1)N1C[C@H]2[C@@H](c3ccccc31)[C@H](CO)N2Cc1ccc(F)cc1 | 3.11% (inactive)
31 | COc1ccc(NC(=O)c2cc(-c3cc(OC)c(OC)c(OC)c3)nc3ccccc23)c(OC)c1 | -9.57% (inactive)
32 | CO[C@@H]1CN(C)C(=O)c2cc(NC(C)=O)ccc2OC[C@H](C)N(CC2CCCCC2)C[C@@H]1C | -13.7% (inactive)
33 | O=C(C1CCCN(S(=O)(=O)c2ccccc2)C1)N1CCN(c2ccc(F)cc2)CC1 (centres undefined) | -8.18% (inactive)
34 | Cc1ccc(C(=O)NC23CC4CC(CC(C4)C2)C3)c(Cl)c1 | -14.4% (inactive)
35 | C[C@@H]1CN([C@@H](C)CO)C(=O)c2cccc(NS(=O)(=O)c3ccc(F)cc3)c2O[C@H]1CN(C)C(=O)NC1CCCCC1 | 88.2% (active) and -10.4% (inactive)
36 | CC=Cc1ccc2n(c1=O)C[C@@H]1[C@@H](CO)[C@H](C(=O)N3CCc4ccccc4C3)N(C(=O)C3CCC3)[C@H]21 (mixture of isomers) | 17.5% (inactive)
37 | O=C(O)c1ccccc1NC(=S)NC(NC(=O)c1ccccc1[N+](=O)[O-])C(Cl)(Cl)Cl (centres undefined) | 108% (active)
38 | COc1ccccc1-c1cnc2c(c1)C(=O)N([C@H](C)CO)C[C@@H](C)[C@@H](CN(C)Cc1ccncc1)O2 | 41.2% (inactive)
39 | COc1ccc(NC(=O)N(C)C[C@H]2Oc3ncc(C#C[C@@H](C)O)cc3C(=O)N([C@H](C)CO)C[C@H]2C)cc1 | 12.8% (inactive) and -6.34% (inactive) and 21.2% (inactive)
40 | CN1C(C(=O)NCc2ccco2)CC2Cn3c(nc4ccccc43)C21 (centres undefined) | 2.87% (inactive)
41 | COCC(=O)N[C@H]1C=C[C@H](CC(=O)N2CCCCC2)O[C@H]1CO | 6.62% (inactive)
42 | O=C(CN1CCN(c2nc(-c3ccccc3)cs2)CC1)NCc1ccc2c(c1)OCO2 | 124% (active)
43 | Cc1c(Br)cc(C(=O)N2CCCCCC2)c(C)c1C | 115% (active)
44 | Cc1ccc(-c2csc(NC3OC(=O)c4ccccc43)n2)cc1 (centres undefined) | -7.28% (inactive)
45 | C[C@@H]1CN([C@H](C)CO)C(=O)c2cc(-c3ccc(C(=O)N(C)C)cc3)cnc2O[C@H]1CN(C)C(=O)C1CC1 | 5.72% (inactive)
46 | Cc1ccc(S(=O)(=O)N(C)CC(=O)NC2CCCC2)cc1 | 96.1% (active)

Row | Compound | rescue of ATP level
47 | C[C@@H]1CN([C@@H](C)CO)C(=O)Cc2cc(NS(=O)(=O)c3ccc(Cl)cc3)ccc2O[C@H]1CN(C)Cc1ccc(C(F)(F)F)cc1 | 96.2% (active)
48 | COc1ccc(NC(=O)Nc2cccc3c2O[C@H](CN(C)C(=O)Nc2cccc4ccccc24)[C@H](C)CN([C@H](C)CO)C3=O)cc1 | 60% (inactive)
49 | CCCNC(=O)N1C[C@H]2[C@@H](c3ccccc31)[C@H](CO)N2C(=O)NC(C)C | -5.25% (inactive)
50 | COCC(=O)N(C[C@H]1N[C@H](CO)[C@H]1c1ccc(C2=CCCCC2)cc1)C(C)C | -22.7% (inactive)
51 | CC=Cc1ccc2n(c1=O)C[C@H]1[C@H](CO)[C@@H](C(=O)NC3CCCC3)N(Cc3cccnc3)[C@@H]21 (mixture of isomers) | -41.8% (inactive)
52 | CC1=CC(=O)C=CC1(C)C(Cl)(Cl)Cl (centres undefined) | 112% (active)
53 | CN(CCO)Cc1csc2ccc(Br)cc12 | 14.5% (inactive)
54 | CC(=O)C1=C(O)C(=O)N(c2ccc(S(N)(=O)=O)cc2)C1c1ccccc1F (centres undefined) | 106% (active)
55 | Cc1ccc(S(=O)(=O)N2[C@@H](c3ccccc3F)C(C(=O)O)=CC[C@H]2c2ccc(Cl)cc2)cc1 | 21.4% (inactive)
56 | COc1ccc2[nH]c(=O)c(CNc3ccc(C)c(C)c3)cc2c1 | 100% (active)
57 | CCn1c(SCCC(C)C)nnc1-c1c[nH]c2ccccc12 | -7.75% (inactive)
58 | CC(=O)CCS(=O)(=O)c1ccc(C)c(C)c1 | 101% (active)
59 | C/C=C/c1ccc2c(c1)O[C@@H](CN(C)C(=O)C1CCOCC1)[C@H](C)CN([C@H](C)CO)S2(=O)=O | 7.79% (inactive)
60 | C/C=C/c1ccc2c(c1)O[C@@H](CN(C)CC1CCOCC1)[C@@H](C)CN([C@H](C)CO)S2(=O)=O | 1.59% (inactive)
61 | O=C(CN1CCOCC1)N[C@@H]1CC[C@H](CCNS(=O)(=O)c2ccccc2F)O[C@H]1CO | 14.2% (inactive)
62 | Cc1ccc(C2=NN(C(=O)CSc3nc(N)cc(N)n3)C(c3ccco3)C2)cc1 (centres undefined) | 159% (active)
63 | COc1ccccc1CNC(=O)C[C@@H]1CC[C@H](NC(=O)CN(C)C)[C@@H](CO)O1 | 2.77% (inactive)
64 | C[C@H](NC(=O)C[C@@H]1CC[C@@H]2[C@H](COC[C@@H](O)CN2Cc2cc(F)ccc2F)O1)c1ccccc1 | 6.87% (inactive)
65 | CO[C@@H]1CN(C)C(=O)c2cc(NC(=O)c3cccc(F)c3)ccc2OC[C@H](C)N(C)C[C@@H]1C | 6.21% (inactive)
66 | Cc1noc(C)c1NC(=O)N(C)C[C@H]1Oc2c(NC(=O)c3nc4ccccc4s3)cccc2C(=O)N([C@@H](C)CO)C[C@@H]1C | -9.27% (inactive)
67 | COCCN1C(=O)N[C@@H](c2ccccc2)C(C(=O)OC)=C1C | -10.8% (inactive)
68 | C[C@H](CO)N1C[C@H](C)[C@@H](CN(C)Cc2cccc(F)c2)Oc2cc(C#CC3CC3)ccc2S1(=O)=O | -17.1% (inactive)
69 | O=C(C[C@@H]1C[C@H]2c3cc(NC(=O)Nc4ccccc4F)ccc3O[C@H]2[C@@H](CO)O1)NCc1ccncc1 | 2.48% (inactive)
